# Assay outcomes as filed in PubChem.
# KDM5B inhibitor: KDM5B demethylase inhibition; Q9UGL1; KDM5B demethylase, FDH-coupled NADH fluorescence (FDH is formaldehyde dehydrogenase); Potency, µM (series often up to 57.7 µM), actives largely listed as inhibitors; 220,000 tested, 2.6% active; also: potency is read from the fitted curve at half-maximal effect; 0% is about no effect; nearly all actives have a fitted effect of over 70% in size
#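 Compound dilutions met 200 nM (final) KDM5BΔAP for 10 min at room temperature before substrate addition. The substrate mix held 12.5 µM H3K4me3 with cofactors 25 µM α-ketoglutarate and 50 µM Fe²⁺. NADH signal gain over 30 min defined activity.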
# SNCA expr inh: SNCA gene expression inhibition | HEK-293 SNCA-luciferase knock-in, luminescence, 24 h | Potency, µM (series often up to 57.2 µM), for inactives: top-dose activity change, negative = inhibition, actives largely listed as inhibitors | 140,000 tested, 0.17% active;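 also: potency is read from the fitted curve at half-maximal effect; plate controls were DMSO cells for no effect and cell-free wells for full effect; nearly all actives have a fitted effect of over 45% in size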
# IP6K1 inh: IP6K1 kinase inhibition; Q92551; IP6K1 kinase, ADP-Glo luminescence, 2 h; stronger effect = lower value; activity change, % (series mostly up to about 58 µM); 140,000 tested, 0.81% active; in the data active = activity change below about -25%; also: % is scaled to controls: 0 for no effect and ±100 for the full control effect
# Target sequence (Q92551 whole entry, looked up): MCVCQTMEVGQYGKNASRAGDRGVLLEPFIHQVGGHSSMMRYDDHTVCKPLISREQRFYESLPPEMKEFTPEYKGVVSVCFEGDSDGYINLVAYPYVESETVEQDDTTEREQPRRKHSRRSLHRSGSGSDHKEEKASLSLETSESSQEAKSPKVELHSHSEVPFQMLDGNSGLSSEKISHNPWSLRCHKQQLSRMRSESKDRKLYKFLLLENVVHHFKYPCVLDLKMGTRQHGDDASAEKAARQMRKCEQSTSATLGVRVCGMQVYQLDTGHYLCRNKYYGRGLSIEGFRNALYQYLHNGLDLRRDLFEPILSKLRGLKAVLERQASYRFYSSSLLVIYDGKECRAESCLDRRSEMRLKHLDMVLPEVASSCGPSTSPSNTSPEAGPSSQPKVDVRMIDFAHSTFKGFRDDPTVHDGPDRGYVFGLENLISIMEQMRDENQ
#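 ADP-Glo luminescence measures ADP made by human IP6K1 during a 2 h RT reaction with ATP/IP6 (mix at 1.3 mM/130 uM); top library doses 57.5 and 19.1 uM final.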
# HEK293 viab: cell viability loss counter-screen; HEK-293-SNCA-luc viability, GF-AFC fluorescence, 24 h; Potency, µM (top dose mostly 57.1 µM), without a hit: top-dose activity change, negative = cytotoxicity, most hits filed as cytotoxic; 150,000 tested, 0.12% active; AID 1671193;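 also: potency is read from the fitted curve at half-maximal effect; 0% = DMSO-treated cells and -100% = medium-only wells without cells; nearly all actives have a fitted effect of over 30% in size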
#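 HEK-293-SNCA-luc cells (1500/well) plated 24 h, then exposed 24 h to a dilution series; GF-AFC added 30 min at 37C, fluorescence 405/540 nm; normalised to medium-only and DMSO wells, Hill fit.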
# IP6K1 conf: confirmation of human IP6K1 inhibitors; shares compounds with IP6K1 inh; recombinant IP6K1 kinase, ADP-Glo luminescence, 2 h; Potency, µM (highest dose often 49 µM), for inactives: top-dose activity change, negative = inhibition, most hits filed as inhibitors; 1,200 tested, 13% active; also: potency is read from the fitted curve at half-maximal effect; % is scaled to controls: 0 for no effect and ±100 for the full control effect; nearly all actives have a fitted effect of over 65% in size
# Active calls of the source: *; i = inactive; ? = inconclusive; · = no result shown; ! = a repeat was not active; [ ] = dose if it differs, or a comment. Only some compounds are listed: those with a hit (about 2.8% of all), similar ones and a draw of the others. Unless noted, calls follow the shape of the dose curve; as a rule, active = well fitted curve in the direction sought with a large enough effect; inconclusive = small, poorly fitted or top-dose-only effect, or another doubt; inactive = no such curve, though single readings can be large; an effect the other way counts as inactive or inconclusive.
SMILES,KDM5B inhibitor,SNCA expr inh,IP6K1 inh,HEK293 viab,IP6K1 conf
COc1ccc(N2CCN(CC(O)COc3ccccc3C(C)(C)C)CC2)cc1 (configuration not stated),?,?,-27*,5%,?
CCn1c2ccccc2c2cc(CN3CCN(Cc4ccccc4F)CC3)ccc21,?,-11%,-26*,12%,-1%
O=C1NCCCCCCN(Cc2cccc(F)c2)[C@H]2C[C@H](C(=O)N3CCc4ccccc4C3)C[C@@H]12,?,?,-2,-25%,·
N#Cc1ccc(CN2CCCCCCNC(=O)[C@@H]3CCC[C@@H]32)cc1,?,17%,6,-21%,·
Cc1cc(C(=O)N[C@H]2CCOC[C@H]2C2CCOCC2)cc(C)n1,i,-21%,8,-1%,·
CCOc1ccc(CN2CCN(c3ncnc4sc5c(c34)CC(C)CC5)CC2)cc1 (configuration not stated),i[11.5 µM],-8%,-9,-4%,·
O=C(Cc1cccs1)N1CCCn2cc(-c3ccccc3F)nc21,?,-16%,3,-3%,·
COc1ccc(S(=O)(=O)N(CC(=O)NC2CCCCCC2)c2ccc(C)cc2)cc1OC,i,·,·,·,·
O=S(=O)(c1ccc2[nH]c3c(c2c1)CCCCC3)N1CCN(c2ccccc2)CC1,?,-5%,17,4%,·
COc1cc(Nc2ncc3c(n2)-c2ccc(Cl)cc2C(c2c(F)cccc2OC)=NC3)ccc1C(=O)O,·,-10%,-37*!,-14%,?
CN(C)c1ccc(Nc2nc(N)n(C(=O)c3c(F)cccc3F)n2)cc1,·,55%,-51*,-21%,10µM*
NC(=O)CO[C@@H]1CO[C@H]2[C@@H]1OC[C@@H]2NC(=O)Nc1ccccc1,i,5%[87.6 µM],-1,2%[87.6 µM],·
Cn1c(CCC(=O)N2CCCOCC2)nc2cc(S(=O)(=O)N3CCCC3)ccc21,i,10%,-31*,5%,-9%
CCCC(=O)c1ccc(OC(=O)c2c(-c3ccccc3Cl)noc2C)cc1,?,4%,-35*,3%,-12%
CCCNC(=O)Cc1csc2nc(C)c(-c3cc(C)n(-c4ccccc4CC)n3)c(=O)n12,?,-11%,5,1%,·
CC(C)(C)C(=O)N1CC[C@H]2CC(=O)N([C@@H](Cc3ccccc3)C(N)=O)CC[C@H]2C1,i,-9%[87.6 µM],28,8%[87.6 µM],·
Cc1cc(F)c(C(=O)Nc2cccc(-c3nncn3C(C)C)n2)cc1-n1cnc(C2CC2)c1,·,·,-35*,?,?
O=C(NCc1ccc(F)cc1)c1nc(-c2cccnc2)c2cnccn12,i,-9%[87.6 µM],0,3%[87.6 µM],·
c1ccc(-c2cc3c(cn2)NCCN(Cc2ccsc2)C3)cc1,35µM*,-24%[87.6 µM],-25*,12%[87.6 µM],-9%
O=C(Nc1ccc2c(c1)CCC2)c1ccc(F)cc1F,i,·,·,·,·
COc1cccc(C(=O)N2CC(=O)Nc3ccc(C)cc3C2c2ccc(F)cc2)c1OC (configuration not stated),i,1%,-25*,-19%,-14%
CCC(C)c1ccc(-c2csc(NC(=O)Cn3ncc4ccccc4c3=O)n2)cc1 (configuration not stated),i,·,·,·,·
CN(c1cc(=O)c2ccnc(-c3cccc(C(F)(F)F)c3)c2o1)C1CCOCC1,28µM*,7%[87.6 µM],-34*,0%[87.6 µM],?
Cc1c(-c2ccccc2F)[nH]c2ccc(CNC(=O)CCC3=NNC(=O)CC3)cc12,?,25%,-15,3%,·
CC(=O)N1CCC(C(=O)N2CCC3(CC2)CC(=O)Nc2ccccc2O3)CC1,·,2%,9,11%,·
SMILES,KDM5B inhibitor,SNCA expr inh,IP6K1 inh,HEK293 viab,IP6K1 conf
CCOc1cc(CNc2ccc(O)cc2)cc(Br)c1OCc1ccccc1,?,-6%,-43*,-11%,?
Cc1ccccc1CSCC(=O)Nc1sccc1C#N,i,·,·,·,·
COc1cc(O)cc(/C=C/c2cccc(O)c2)c1,·,·,-45*,-18%,?
COc1cc(OC)cc(-n2c(=O)c3ccccc3n(Cc3ccccc3C#N)c2=O)c1,i,7%,-28*,-19%,-14%
O=C(NCc1ccc2c(c1)OCO2)c1nc(-c2ccc(F)cc2)c2cnccn12,?,-2%,0,10%,·
COc1ncccc1-c1cnc2[nH]cc(CC(N)=O)c2c1,32µM*,69%[87.6 µM],-29*,2%[87.6 µM],?
CCCCN(C)C(=O)c1c(C)sc2ccn(CCC)c(=O)c12,?,21%,-7,-3%,-24%
COc1ccc(NC(=O)CN2CCN(Cc3ccccc3Cl)S2(=O)=O)cc1Cl,i,15%,-29*,-11%,?
Cc1ccc(-n2ncc(C(=O)NCc3cccs3)c2C2CCN(C(=O)OC(C)(C)C)CC2)c(C)c1,?,?,-33*,-17%,-4%
CCc1nc2ccc(C(=O)NCc3ccc(N(C)C)cc3)cc2nc1CC,i,12%,-26*,-1%,-16%
CCOc1ccc2c(n1)CCN(C(=O)c1ccnn1C)C2,?,-6%,-9,-20%[12.5 µM],·
COCCN(C)C[C@@H]1CN(C(=O)c2ccc(-c3ccccc3)n2C)C[C@@H]1CO,i,133%,-34*,12%,-15%
COc1ccc(-c2nc3cc(C)ccn3c2NC(=O)c2ccc(F)cc2)cc1,?,24%,-32*,?,?
COc1ccc(S(=O)(=O)N2CCC[C@H]2C(=O)Nc2cc(C)on2)cc1Cl,i,·,·,·,·
O=C(CC1CC1)N1CCC(Oc2cnc3c(ccn3-c3cncnc3)c2)CC1,i,-11%[87.6 µM],6,4%[87.6 µM],·
CCOC(=O)c1ccc(NC(=O)c2cc(=O)c3ccc(C)c(C)c3o2)cc1,i,13%,-25*,-10%,2%
CC(NC(=O)c1ccc(OC2CCN(S(=O)(=O)N(C)C)CC2)cc1)c1cccs1 (configuration not stated),i,-15%,5,-3%,·
CCc1nc2nc(C)cc(Nc3cccc(C)c3C)n2n1,i,20%,-33*,-5%,?
COc1ccc(CN2CCN3C(=O)N(Cc4ccc(C)cc4)C[C@H]3C2)cc1,i,-28%[87.6 µM],-2,-3%[87.6 µM],·
Cn1c(=O)n(Cc2ccccc2)c(=O)c2c1nc(Cl)n2Cc1ccccc1,i,·,·,·,·
CC(C)(C)Cn1c(N)nc2ccc(-c3[nH]c(C(C)(C)C)nc3-c3ccc(F)cc3)nc21,·,27µM*,-25*,?,6%
OCCOCCN1CCN(C(c2ccccc2)c2ccc(Cl)cc2)CC1 (configuration not stated),·,-32%[25.6 µM],-31*,-24%[23.9 µM],3.7µM*
CCN1C(=O)NC(c2ccccc2OC(F)F)C(C(=O)OC)=C1C (configuration not stated),i,·,·,·,·
CCCc1noc(-c2nc(-c3ccccc3F)no2)n1,i,122%,-4,5%,·
